Test [1] addresses Voltage-gated inwardly rectifying potassium channel KCNH2 (Homo sapiens) (UniProt Q12809). Put plainly: qHTS Assay for Small Molecule Inhibitors of the Human hERG Channel Activity (AID 588834).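 Note: lower thallium flux fluorescence means stronger hERG block; nearly all actives have a fitted effect of over 50% in size.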 Note: potency is the fitted concentration of half-maximal effect. An outline of the steps:
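hERG-BacMam U2OS, 2000 cells/well; 0.7X FluxOR loading 1 hr RT dark; cpd ~10 min 37 °C; stim buffer; FDSS fluorescence 2 min @ 1 s; AC50 Hill fit.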

Test [2] has as its target Luciferin 4-monooxygenase (Photinus pyralis) (UniProt P08659). In words: Biochemical firefly luciferase enzyme assay for NPC (AID 624030).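 Note: purified P. pyralis luciferase at 10 nM with luciferin and ATP substrate; nearly all actives have a fitted effect of over 70% in size.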 An outline of the steps: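 Purified P. pyralis luciferase at 10 nM in 50 mM Tris Acetate (final), luminescence read within 5 minutes of enzyme addition to compounds. Activity normalised to PTC124 versus DMSO; concentration-response curves classed by r2, magnitude and activity.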

Test [3] can be described thus: S16 Schwann cell viability assay (CellTiter-Glo assay) (AID 624031). Note: nearly all actives have a fitted effect of over 70% in size. Note: potency is the fitted concentration of half-maximal effect. An outline of the steps:
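This viability control uses native rat S16 Schwann cells grown in DMEM plus 10% FBS. After a 24 h compound treatment at 37 °C, CellTiter-Glo luminescence reports ATP content, scaled against DMSO-treated and cell-free wells.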
(In ATP-based viability assays light output follows the ATP content of the culture.)

The nature of test [4]: S16 Schwann cell PMP22 intronic element firefly luciferase assay (AID 624032). Note: nearly all actives have a fitted effect of over 30% in size. Note: potency is the fitted concentration of half-maximal effect. An outline of the steps: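 Rat S16 Schwann cells stably carrying firefly luciferase driven by a PMP22 intronic element, in 10% FBS, treated 24 h at 37 C. ONE-Glo luminescence normalized to PTC124 control and DMSO (0%); curves classed by r2, magnitude and activity.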
A short description of test [5]: S16 Schwann cell PMP22 intronic element beta-lactamase assay (AID 624044; calls by dose curve; note: nearly all actives have a fitted effect of over 15% in size; note: potency is the fitted concentration of half-maximal effect). To be noted: S16 rat Schwann cells, PMP22 element beta-lactamase FRET, 24 h; ratio activity, negative = inhibition: at 38.3 µM (top of the series). An outline of the steps:
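Rat S16 Schwann cells with beta-Lac driven by a PMP22 intronic element, compound-treated 24 h at 37 °C. LiveBLAzer FRET B/G read: 460 nm normalized to potassium clavulanate vs DMSO; 535 nm FRET as viability; concentration-effect curves classified.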

Structures are written as SMILES. Records with an inconclusive call do not appear. Activity calls are given as the source filed them. Unless noted, calls come from the whole dose curve; as a rule, active = well fitted curve in the direction sought with a large enough effect; inconclusive = small, poorly fitted or top-dose-only effect, or another doubt; inactive = no such curve, though single readings can be large; an effect the other way counts as inactive or inconclusive.

This is an account of results in PubChem BioAssay (NCATS).

Luciferin 4-monooxygenase (Photinus pyralis), sequence (P08659 whole entry, looked up): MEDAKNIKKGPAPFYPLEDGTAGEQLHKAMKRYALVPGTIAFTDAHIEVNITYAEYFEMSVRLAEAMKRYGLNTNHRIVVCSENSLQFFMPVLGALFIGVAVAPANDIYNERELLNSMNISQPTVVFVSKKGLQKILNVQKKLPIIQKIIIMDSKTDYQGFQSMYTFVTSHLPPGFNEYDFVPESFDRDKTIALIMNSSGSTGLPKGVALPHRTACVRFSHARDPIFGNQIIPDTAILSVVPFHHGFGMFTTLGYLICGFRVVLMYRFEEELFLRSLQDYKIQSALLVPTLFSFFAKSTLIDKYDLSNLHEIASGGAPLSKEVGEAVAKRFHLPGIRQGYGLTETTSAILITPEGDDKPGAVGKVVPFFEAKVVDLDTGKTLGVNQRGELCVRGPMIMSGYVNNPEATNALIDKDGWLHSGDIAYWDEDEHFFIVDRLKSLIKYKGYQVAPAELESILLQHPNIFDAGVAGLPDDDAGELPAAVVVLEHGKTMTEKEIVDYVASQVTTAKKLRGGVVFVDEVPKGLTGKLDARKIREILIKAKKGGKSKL
Voltage-gated inwardly rectifying potassium channel KCNH2 (Homo sapiens), sequence (Q12809 whole entry, looked up): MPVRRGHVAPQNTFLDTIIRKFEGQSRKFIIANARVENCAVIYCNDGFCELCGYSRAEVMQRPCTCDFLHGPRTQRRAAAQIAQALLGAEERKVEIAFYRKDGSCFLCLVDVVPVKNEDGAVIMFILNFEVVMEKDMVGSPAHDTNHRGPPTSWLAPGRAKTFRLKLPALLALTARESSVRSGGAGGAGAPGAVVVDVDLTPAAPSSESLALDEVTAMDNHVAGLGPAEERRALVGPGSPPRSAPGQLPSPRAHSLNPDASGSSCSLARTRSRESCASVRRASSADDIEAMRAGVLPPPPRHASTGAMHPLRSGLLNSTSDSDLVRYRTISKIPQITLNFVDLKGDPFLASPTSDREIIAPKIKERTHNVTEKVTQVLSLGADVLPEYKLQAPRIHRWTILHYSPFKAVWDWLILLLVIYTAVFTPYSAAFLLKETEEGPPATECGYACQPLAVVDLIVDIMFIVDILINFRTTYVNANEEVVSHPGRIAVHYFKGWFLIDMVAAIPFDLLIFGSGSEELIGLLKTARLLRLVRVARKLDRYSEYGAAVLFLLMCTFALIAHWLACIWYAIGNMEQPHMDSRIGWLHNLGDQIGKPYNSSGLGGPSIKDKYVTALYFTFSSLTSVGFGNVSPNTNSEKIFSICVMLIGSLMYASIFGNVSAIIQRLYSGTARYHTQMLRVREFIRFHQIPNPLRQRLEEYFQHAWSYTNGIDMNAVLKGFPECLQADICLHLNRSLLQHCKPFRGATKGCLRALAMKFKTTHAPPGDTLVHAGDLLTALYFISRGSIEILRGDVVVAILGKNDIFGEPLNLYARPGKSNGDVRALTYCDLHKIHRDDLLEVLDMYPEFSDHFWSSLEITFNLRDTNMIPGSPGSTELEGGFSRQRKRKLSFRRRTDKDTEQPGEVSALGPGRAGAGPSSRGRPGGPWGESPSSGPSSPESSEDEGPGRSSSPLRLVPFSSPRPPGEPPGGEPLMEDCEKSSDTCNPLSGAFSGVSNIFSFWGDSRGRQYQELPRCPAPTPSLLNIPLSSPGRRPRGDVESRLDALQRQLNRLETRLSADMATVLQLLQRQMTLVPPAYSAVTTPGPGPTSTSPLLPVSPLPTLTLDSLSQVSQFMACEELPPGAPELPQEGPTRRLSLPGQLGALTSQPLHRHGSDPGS

For `CC(C)(CO)[C@@H](O)C(=O)NCCCO`, the Potency result in test [1], in test [2], in test [3] and in test [4] was “inactive” throughout.

`c1ccc(-c2ccc(C(c3ccccc3)n3ccnc3)cc2)cc1` (stereo not drawn): the Potency in test [1] was 12.6 µM (active). For the same molecule, the Potency entry in test [2], in test [3], in test [4] and in test [5] was “inactive” each time.

As for `CCCCN1CCCC1C(=O)Nc1c(C)cc(C)cc1C` (stereo not drawn), the Potency entry in test [1], in test [2], in test [3] and in test [4] was “inactive” throughout.

With `CCN(CC)CCNC(=O)COc1ccc(Cl)cc1`, the Potency in test [1] is 14.1 µM (active). For the same molecule, the Potency entry in test [2], in test [3] and in test [4] was “inactive” throughout.

For the molecule `CN=C(NC#N)NCCSCc1csc(N=C(N)N)n1`, the Potency entry in test [1], in test [2], in test [3], in test [4] and in test [5] was “inactive” each time.

For `CCCCC(CC)CN=C(N)NC(N)=NCCCCCCN=C(N)NC(N)=NCC(CC)CCCC` (stereo not drawn), the Potency result in test [1], in test [2] and in test [5] was “inactive” throughout. The Potency in test [3] is 20.3 µM (active); in test [4] it was 25.6 µM (active).

`CCN(CC)CCOC(=O)C(c1ccccc1)C1CCCCC1` (stereo not drawn): the Potency in test [1] was 12.6 µM (active). For the same molecule, the Potency result in test [2], in test [3], in test [4] and in test [5] was “inactive” each time.

As to `CN1CCN(C(c2ccccc2)c2ccccc2)CC1`, the Potency entry in test [1], in test [2], in test [3] and in test [4] was “inactive” in each case.

`NCCc1ccn[nH]1`: the Potency result in test [1], in test [2], in test [3] and in test [4] was “inactive” each time.

Regarding `O=C(O)CNC(=O)c1ccccc1`, the Potency result in test [1], in test [2], in test [3] and in test [4] was “inactive” each time.

As for `CCCCc1nc(Cl)c(CO)n1Cc1ccc(-c2ccccc2-c2nn[nH]n2)cc1`, the Potency entry in test [1], in test [2], in test [3] and in test [4] was “inactive” throughout.

For `NC(CS)C(=O)O` (stereo not drawn), the Potency entry in test [1], in test [2], in test [3], in test [4] and in test [5] was “inactive” each time.

Turning to `C[C@]12CCC(=O)C=C1CC[C@H]1[C@@H]3CC[C@](O)(C(=O)CO)[C@@]3(C)C[C@H](O)[C@@]12F`, the Potency entry in test [1], in test [2], in test [3] and in test [4] was “inactive” each time.

`Cc1cccn2c(=O)c(-c3nnn[nH]3)cnc12`: the Potency entry in test [1], in test [2], in test [3] and in test [4] was “inactive” throughout.

For `C[C@H](O)C(=O)Nc1c(I)c(C(=O)NC(CO)CO)c(I)c(C(=O)NC(CO)CO)c1I`, the Potency result in test [1], in test [2], in test [3] and in test [4] was “inactive” in each case.

For `C[C@@H]1C[C@H]2[C@@H]3CCC4=CC(=O)C=C[C@]4(C)[C@@]3(F)[C@@H](O)C[C@]2(C)[C@H]1C(=O)CO`, the Potency entry in test [1], in test [2], in test [3] and in test [4] was “inactive” in each case.

With `Nc1ccc(C(=O)Nc2ccccc2N)cc1`, the Potency result in test [1], in test [2], in test [3] and in test [4] was “inactive” each time.

Turning to `CC(C)(C(=O)c1cccnc1)c1cccnc1`, the Potency entry in test [1], in test [2], in test [3], in test [4] and in test [5] was “inactive” each time.

With `CC(=O)OCC(=O)NCCCOc1cccc(CN2CCCCC2)c1`, the Potency result in test [1], in test [2], in test [3] and in test [4] was “inactive” in each case.

As for `CCOc1ccc(NC(=O)CC(C)O)cc1` (stereo not drawn), the Potency result in test [1], in test [2], in test [3] and in test [4] was “inactive” throughout.

Take `OCc1ccccc1O`: the Potency result in test [1], in test [2], in test [3] and in test [4] was “inactive” each time.

Take `O=c1c(-c2ccccc2)c1-c1ccccc1`: the Potency entry in test [1], in test [2] and in test [3] was “inactive” in each case. Further, the Potency in test [4] was 3.22 µM (active).

`Cc1cc(O)c(C(C)C)cc1Cl`: the Potency entry in test [1], in test [2], in test [3], in test [4] and in test [5] was “inactive” throughout.

With `Cc1c(C)n(CCN(C)C)c2ccc(C(=O)OCCN(C)C)cc12`, the Potency result in test [1], in test [2] and in test [3] was “inactive” each time. Further, in test [4], the Potency is 32.2 µM (active).

Regarding `CC[N+](CC)(CCNC(=O)C(=O)NCC[N+](CC)(CC)Cc1ccccc1Cl)Cc1ccccc1Cl`, the Potency entry in test [1], in test [2], in test [3], in test [4] and in test [5] was “inactive” throughout.

For the molecule `CCCCC1=NC2(CCCC2)C(=O)N1Cc1ccc(-c2ccccc2-c2nn[nH]n2)cc1`, the Potency result in test [1], in test [2], in test [3], in test [4] and in test [5] was “inactive” each time.

As to `CCC(=O)c1c(O)cc(O)cc1O`, the Potency entry in test [1], in test [2], in test [3], in test [4] and in test [5] was “inactive” throughout.

For `CC(C)=CCC1C(=O)N(c2ccccc2)N(c2ccccc2)C1=O`, the Potency entry in test [1], in test [2], in test [3], in test [4] and in test [5] was “inactive” throughout.

Take `OC(CCN1CCCCC1)(c1ccccc1)c1ccccc1`: the Potency in test [1] is 14.1 µM (active). Besides, the Potency result in test [2], in test [3] and in test [4] was “inactive” each time.

For `CCN1CCN(c2cc3c(cc2F)c(=O)c(C(=O)O)cn3C2CC2)CC1`, the Potency entry in test [1], in test [2], in test [3] and in test [4] was “inactive” each time.

Consider `Cc1c(F)c(N2CCNC(C)C2)cc2c1c(=O)c(C(=O)O)cn2C1CC1` (stereo not drawn), for which the Potency result in test [1], in test [2], in test [3] and in test [4] was “inactive” throughout.

`COc1cc(OC)cc(OC)c1`: the Potency entry in test [1], in test [2], in test [3] and in test [4] was “inactive” throughout.

Take `Cc1ncc(CSSCc2cnc(C)c(O)c2CO)c(CO)c1O`: the Potency result in test [1], in test [2], in test [3], in test [4] and in test [5] was “inactive” throughout.

In the case of `CCOC(=O)c1cccc(N)c1`, the Potency entry in test [1], in test [2], in test [3] and in test [4] was “inactive” throughout.

As for `COCc1c(C(C)C)nc(C(C)C)c(/C=C/[C@@H](O)C[C@@H](O)CC(=O)O)c1-c1ccc(F)cc1`, the Potency result in test [1], in test [2] and in test [3] was “inactive” in each case. Further, the figures for the Potency in test [4] and in test [5] were 4.55 µM (active) and 8.91 µM (active), respectively.
